For the assay, the system named is HEK293 WT BDD-FVIII-Gluc. As to the kind of experiment: secreted FVIII-Gluc luciferase Z-score vs DMSO control; higher = more FVIII-Gluc secretion. As to conditions: 5 µM. The procedure: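 Natural plant-compound library (480 compounds, ST catalogue IDs) screened on HEK293 cells stably expressing WT BDD-FVIII-Gaussia luciferase fusion at 5 µM. Secreted Gluc activity in the medium is given as a Z-score relative to DMSO controls.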
For `CC[C@@H]1OC(=O)[C@@H](C)[C@H](O[C@H]2C[C@@](C)(OC)[C@@H](O)[C@H](C)O2)C(C)[C@H](O[C@H]2O[C@@H](C)C[C@@H](N(C)C)[C@@H]2O)[C@@](C)(O)C[C@H](C)C(=O)[C@@H](C)[C@H](O)[C@@]1(C)O` (stereo not given in full), the “secreted FVIII-Gluc luciferase Z-score” value was -1.17.
For the compound `COC(=O)[C@H]1[C@H]2C[C@H]3c4[nH]c5ccccc5c4CCN3C[C@@H]2CC[C@@H]1O`, the “secreted FVIII-Gluc luciferase Z-score” value is -1.15.
In the case of `COc1cccc2oc(-c3ccc(O)cc3)cc(=O)c12`, the “secreted FVIII-Gluc luciferase Z-score” value came out at 1.3.
Take `CC(=O)Oc1cc(OC(C)=O)c2c(=O)cc(-c3ccc(OC(C)=O)c(OC(C)=O)c3)oc2c1`: the “secreted FVIII-Gluc luciferase Z-score” value amounted to 0.33.
Then `CC1(C)CC[C@]2(C(=O)O)CC[C@]3(C)C(=CCC4[C@@]5(C)CC[C@H](O)C(C)(C)C5[C@H](O)C[C@]43C)C2C1` (stereo not given in full), with 0.207; and `O=c1cc(-c2ccccc2O)oc2ccc3ccccc3c12`, with 0.197; and `CCCCC/C=C\C/C=C\C/C=C\C/C=C\CCCC(=O)O`, with 0.604.
The same measure for `COc1ccc(-c2oc3ccc(C)cc3c(=O)c2O)cc1OC`: -0.624; for `C=C(CO)C1Cc2c(ccc3c2OC2COc4cc(OC)c(OC)cc4C2C3=O)O1` (stereo not given): -1.91.
`O=c1c2ccccc2oc2cc(O)c(C3COCC(CO)C(O)C(O)C3O)c(O)c12` (stereo not given): the “secreted FVIII-Gluc luciferase Z-score” value was determined as 0.341.
Regarding `O=C1c2c(O)cc(O)cc2OC(c2ccc(O)c(O)c2)C1O` (stereo not given), the “secreted FVIII-Gluc luciferase Z-score” value is -0.135.
On to `CC(C)=CCC/C(C)=C/CC/C(C)=C/CO`, for which the “secreted FVIII-Gluc luciferase Z-score” value worked out at 0.255.
Consider `C[C@H]1[C@H](C)CC[C@]2(C(=O)O)CC[C@]3(C)C(=CC[C@@H]4[C@@]5(C)CC[C@H](O)C(C)(C)[C@@H]5CC[C@]43C)[C@H]12`, for which the “secreted FVIII-Gluc luciferase Z-score” value worked out at 0.136.
For the compound `CC1(C)CC[C@]2(C(=O)O)CC[C@]3(C)C(=CC[C@@H]4[C@@]5(C)CC[C@H](O)C(C)(C)[C@@H]5CC[C@]43C)[C@@H]2C1`, the “secreted FVIII-Gluc luciferase Z-score” value was 0.157.
On to `O=c1c(O)c(-c2ccc(O)cc2O)oc2cc(O)cc(O)c12`, for which the “secreted FVIII-Gluc luciferase Z-score” value amounted to 0.571.
Consider `CC1=CC(=O)C2CC1C2(C)C` (stereo not given), for which the “secreted FVIII-Gluc luciferase Z-score” value was determined as 0.115.
The same measure for `CC(=O)c1c(O)c(C)c(O)c2c1OC1=CC(=O)C(C(C)=O)C(=O)[C@@]12C` (stereo not given in full): -5.07; for `NC(Cc1c[nH]c2ccccc12)C(=O)NCC(=O)O` (stereo not given): -1.06; for `COc1ccccc1-c1oc2ccccc2c(=O)c1O`: -0.65.
As for `C[C@H]1O[C@@H](O[C@H]2[C@@H](O)C[C@H](O[C@H]3[C@@H](O)C[C@H](O[C@H]4CC[C@@]5(C)[C@H](CC[C@@H]6[C@@H]5C[C@@H](O)[C@]5(C)[C@@H](C7=CC(=O)OC7)CC[C@]65O)C4)O[C@@H]3C)O[C@@H]2C)C[C@H](O)[C@@H]1O`, the “secreted FVIII-Gluc luciferase Z-score” value was -4.67.
Regarding `COc1cc(C=O)ccc1O`, the “secreted FVIII-Gluc luciferase Z-score” value came to 0.374.
The same measure for `COc1cc2c(C)c3c4c(cc(OC)c(OC)c4c2cc1OC)CCN3C`: -1.2; for `Nc1ncnc2c1ncn2C1OC(CO)C(O)C1OP(=O)(O)O` (stereo not given): -0.295; for `Nc1nc2c(c(=O)[nH]1)N=C(CNc1ccc(C(=O)NC(CCC(=O)O)C(=O)O)cc1)CN2` (stereo not given): 0.62.
Then `Cc1ccc(CC(Cc2nc3ccccc3[nH]2)c2nc3ccccc3[nH]2)cc1` (stereo not given), with 0.284.
In the case of `CN1C(CC(=O)c2ccccc2)CCC[C@H]1CC(O)c1ccccc1` (stereo not given in full), the “secreted FVIII-Gluc luciferase Z-score” value is -0.246.
On to `O=c1c(O)c(-c2ccc(O)cc2)oc2cc(O)ccc12`, for which the “secreted FVIII-Gluc luciferase Z-score” value was determined as 0.511.
For `O=c1cc(-c2ccc(O)cc2)oc2cc(O)cc(O)c12`, the “secreted FVIII-Gluc luciferase Z-score” value was found to be 0.864.
On to `N[C@@H](Cc1ccc(O)cc1)C(=O)O`, for which the “secreted FVIII-Gluc luciferase Z-score” value was 0.446.
Then `COc1cc2c(C(=O)c3ccccc3)c3c4c(cc(OC)c(OC)c4c2cc1OC)CCN3C`, with -1.18; and `C/C(=C\CNc1ncnc2c1ncn2C1OC(CO)C(O)C1O)CO` (stereo not given), with -0.332.
On to `O=C(O)CNC(=O)c1ccccc1`, for which the “secreted FVIII-Gluc luciferase Z-score” value is 1.07.
`O=c1cc(-c2cccc(O)c2O)oc2ccccc12`: the “secreted FVIII-Gluc luciferase Z-score” value is -0.852.
Take `O=C1C=CC2=C3c4cc(O)c(O)cc4CC3(O)COC2=C1O` (stereo not given): the “secreted FVIII-Gluc luciferase Z-score” value was 0.729.
Then `CC(C)(CO)[C@@H](O)C(=O)NCCCO`, with 1.71.
With `O=C1c2ccccc2C(=O)c2c(O)c(O)cc(O)c21`, the “secreted FVIII-Gluc luciferase Z-score” value was -0.332.
As to `O=c1c(O)c(-c2ccc(O)c(O)c2)oc2ccccc12`, the “secreted FVIII-Gluc luciferase Z-score” value is -0.791.
Consider `O=C(O)/C=C/c1ccc(O)c(O)c1`, for which the “secreted FVIII-Gluc luciferase Z-score” value is -0.126.
The same measure for `C=CC1CN2CCC1CC2C(O)c1ccnc2ccc(OC)cc12` (stereo not given): -0.00699; for `O=C(O)C1OC(O)C(O)C(O)C1O` (stereo not given): 0.395.

Source of the values: the supplement of paper PMC12024529.
